# In PubChem BioAssay (NCATS):
# Values joined by “and” are separate entries in the source; they are usually repeats but may differ in a detail not shown here. Identical values can stand only once. Results filed as inconclusive are left out. Entries that show only a call come without a potency. Active and inactive are the calls of the source. Unless noted, calls come from the whole dose curve; as a rule, active = well fitted curve in the direction sought with a large enough effect; inconclusive = small, poorly fitted or top-dose-only effect, or another doubt; inactive = no such curve, though single readings can be large; an effect the other way counts as inactive or inconclusive.
# Tests used:
# [1] = target: Cytochrome P450 1A2 (Homo sapiens) (UniProt P05177); test: p450-cyp1a2 (AID 410; calls by dose curve; note: potency is the fitted concentration of half-maximal effect)
# Outline: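 Read-out is luminescence from luciferin produced by CYP1A2 demethylation of Luciferin-ME (100uM, at Km). Detection reagent stopped the 60 min NADPH-dependent reaction; signals were normalized to 57 uM furafylline.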
# [2] = target: Glucocorticoid receptor (Homo sapiens) (UniProt P04150); test: GR-GFP Redistribution (AID 450;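 active = compounds whose dose series gives a full or clear partial fitted curve of increased nuclear translocation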; note: potency is the fitted concentration of half-maximal effect); conditions: U2OS GR-GFP nuclear translocation, laser cytometry, 2 h
# [3] = target: Glucocorticoid receptor (Homo sapiens) (UniProt P04150); test: GR-EFC Redistribution (AID 451; calls by dose curve; note: potency is the fitted concentration of half-maximal effect); conditions: CHO-K1 GR-EFC translocation, beta-gal luminescence, 2 h
# Outline: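 Translocation of GR-ED fusion to nuclear EA restores b-gal, read by luminescence after 1 h room-temperature detection. Engineered CHO-K1 biosensor cells, 1,000/well, exposed 2 h at 37 C to titrations up to 46 uM final.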
# [4] = target: Mitogen-activated protein kinase 10 (Mus musculus) (UniProt Q61831); test: JNK3 AlphaScreen Assay (AID 530; active = well fitted curve in either direction with a large enough effect, not every such curve was filed as active;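 note: kinase came from lysate of stimulated human HepG2 cells; signal reports phosphorylation of biotinylated GST-cJun 1-79 at Ser73 with 10 µM ATP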)
# Outline: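 Kinase buffer: 20 mM Tris-HCl pH 7.6, 10 mM MgCl2, 1 mM DTT, 0.1 mM Na3VO4, 0.01% Tween-20; ATP 10 uM. Substrate biotin-GST-cJun(1-79), enzyme from activated HepG2 lysates. Detection by Ser73 phospho-antibody AlphaScreen.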
# [5] = target: Ubiquitin carboxyl-terminal hydrolase 1 (Homo sapiens) (UniProt O94782); test: Inhibitors of USP1/UAF1: Pilot qHTS (AID 504865); note: nearly all actives have a fitted effect of over 35% in size; note: potency is the fitted concentration of half-maximal effect;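 for activity change, negative = inhibition: rhodamine fluorescence freed from ubiquitin-rhodamine substrate followed over time; top concentration of the series differs between compounds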
# Outline: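 In 50mM HEPES pH 7.8 containing 0.5mM EDTA, 1mM TCEP, 0.1 mg/ml BSA and 0.01% Tween-20, 1nM USP1/UAF1 is exposed to compound for 15 min, then Ub-Rho (150nM final) is added and fluorescence is read over time.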
# [6] = tested on: Zika virus NS2B-NS3 protease; test: Primary screen GU AMC qHTS for Zika virus inhibitors (AID 1347154); note: nearly all actives have a fitted effect of over 70% in size
# Outline: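 Fluorogenic AMC-substrate cleavage by noncovalent NS2B-NS3 protease complex (25 nM, pH 8.0 Tris buffer with Tween 20) followed for 15 minutes at room temperature (~20% conversion). Percent inhibition from ex340/em450 signal change, fitted by 4-parameter Hill equation.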
# [7] = Counterscreen qHTS for small molecule stabilizers of the endoplasmic reticulum resident proteome: GLuc-NoTag assay (AID 1508627); note: potency is the fitted concentration of half-maximal effect;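 for activity change, negative = inhibition: SH-SY5Y cells given compound then 100 nM thapsigargin to empty ER calcium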
# Outline: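 Counterscreen line: SH-SY5Y-GLuc-NoTag cells, treated with compound 19 hr before a 4 hr, 100 nM thapsigargin calcium depletion. Secreted Gaussia luciferase in the medium was measured by luminescence after coelenterazine was added (0.07x final), with cells unlysed.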
# [8] = AP1 Signaling Pathway (AID 357; active = well fitted curve in either direction with a large enough effect, not every such curve was filed as active)
# Outline: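 ME-180 cells with beta-lactamase reporter under AP-1 response element, stimulated with EC50 EGF; compounds tested in titration series, 5 h at 37 °C. CCF4 substrate added 2.5 h at room temperature; 460/530 nm emission ratio gave %activity and AC50.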
# [9] = Stat Signaling Pathway (AID 446; active = well fitted curve in either direction with a large enough effect, not every such curve was filed as active;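 note: ME-180 cervical cancer cells given 40 pM IL-6 alongside compound; SIE-controlled beta-lactamase reporter measured as 460/530 nm FRET emission ratio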)
# Outline: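 Emission at 460 and 530 nm (excitation 405 nm) reports SIE-controlled beta-lactamase in ME-180 cells. Cells received compound with 40 pM IL-6 for 5 hrs at 37 C; data scaled between 300 pM IL-6 and 125 nM JAK-inhibitor controls.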
# [10] = target: 3',5'-cyclic-AMP phosphodiesterase 4B (Homo sapiens) (UniProt Q07343); test: qHTS Assay for Inhibitors of PDE-IV (AID 607; active = well fitted activation curve with a large enough effect in the main read-out, with a control signal flat, not every such curve was filed as active)
# Outline: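 The readout is membrane depolarisation from a cAMP-sensing CNG channel, detected with a potential dye at ex 535/em 590. Cells were HEK293-derived (endogenous PDE-IV) at 1000 cells/well, titrated up to 22.9 uM final.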
# [11] = target: Guanine nucleotide-binding protein G(i) subunit alpha-1 (Homo sapiens) (UniProt P63096); test: qHTS Assay for Inhibitors of RGS12 GoLoco Motif Activity (Green Fluorophore) (AID 879);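 note: negative values mean loss of peptide binding seen as reduced polarization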
# Outline: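 A drop in FITC polarization marked displacement of the FITC-tagged RGS12 GoLoco peptide (10 nM) from Gαi1 (50 nM). Compounds were incubated 10 min at room temperature in Tris pH 7.5 buffer containing 150 mM NaCl, 0.1 mM GDP and 0.05% NP40; unlabeled peptide titration served as control.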
# [12] = target: Muscarinic acetylcholine receptor M1 (Rattus norvegicus) (UniProt P08482); test: qHTS Assay for Antagonists of Acetylcholine Muscarinic M1 Receptor: Measurement of IP-One Response (AID 944); note: nearly all actives have a fitted effect of over 75% in size
# Outline: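 Antagonism was measured as loss of carbachol-driven (EC80) IP1 accumulation in CHO cells carrying rat M1, using a homogeneous IP-One TR-FRET kit read at 620 and 665 nm.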
# [13] = target: Pyruvate kinase (Leishmania mexicana) (UniProt Q27686); test: qHTS Validation Assay for Inhibitors of Leishmania Mexicana Pyruvate Kinase (AID 945)
# Outline: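 qHTS eight-point titrations against 0.2 nM LmPYK (E451W) in imidazole buffer pH 7.2 with 0.5 mM PEP, 0.1 mM ADP; 1 h, room temperature. Readout: PKLight luminescence, normalized to neutral DMSO wells.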
# [14] = target: Pyruvate kinase PKM (Homo sapiens) (UniProt P14618); test: qHTS Assay for Activators of Human Muscle Pyruvate Kinase (AID 954; active = well fitted curve in the direction sought with a large enough effect, not every such curve was filed as active)
# Outline: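 PKM2, human, >95% pure, 0.1 nM; PEP 0.5 mM (Km), ADP 0.1 mM; 50 mM imidazole pH 7.2, 50 mM KCl, 0.01% Tween 20, 0.05% BSA; 1 h RT; luciferase luminescence readout.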
# [15] = target: Alpha-galactosidase (Coffea arabica) (UniProt Q42656); test: Counterscreen for Glucocerebrosidase Inhibitors: qHTS Assay for Coffee Bean alpha-Galactosidase at pH 4.5 (AID 957)
# Outline: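 Quantitative HTS of compounds (0.7 nM to 77 uM) against coffee bean alpha-galactosidase at pH 4.5, measuring 4-methylumbelliferone fluorescence released from 80 uM substrate.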
# [16] = target: alpha-glucosidase (Oryza sativa, rice) (UniProt Q653V4); test: Counterscreen for Glucocerebrosidase Inhibitors: qHTS Assay for Rice alpha-Glucosidase at pH 5.0 (AID 997)
# Outline: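 Endpoint fluorogenic assay at pH 5.0: compounds (0.7 nM to 77 uM) titrated against 4 nM rice enzyme and 400 uM 4-MU-alpha-glucoside for 20 min at room temperature; NaOH/glycine stop, read ex 365/em 440 nm, Hill-fitted AC50.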
# [17] = target: Alpha-galactosidase (Coffea arabica) (UniProt Q42656); test: Counterscreen for Glucocerebrosidase Inhibitors: qHTS Assay for Coffee Bean alpha-Galactosidase at pH 5.9 (AID 998)
# Outline: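 Fluorogenic 4-MU substrate hydrolysis, 80 uM substrate and 2 nM coffee bean alpha-galactosidase, pH 5.9 citrate buffer, 20 min at room temperature, then NaOH/glycine stop. Titration 0.7 nM–77 uM, normalized to no-enzyme and enzyme controls, AC50 via Hill equation.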
# [18] = qHTS Assay for Lipid Storage Modulators (AID 1519; calls by dose curve); conditions: Drosophila S3 cells, BODIPY lipid droplet/cell ratio, laser cytometry, cells loaded with oleic acid; for activity change, negative = inhibition: at 57.5 µM (top of the series)
# Outline: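 Cells seeded at 5,000 per well were treated with compounds over a concentration series and loaded with oleic acid (400 uM, as added). Lipid droplet fluorescence (488 nm excitation, 500-530 nm channel) was read by laser-scanning cytometry and normalized to 20 uM Triacsin C.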
# [19] = target: DNA dC->dU-editing enzyme APOBEC-3G (Homo sapiens) (UniProt Q9HC16); test: qHTS for inhibitors of Vif-A3G interactions: Validation (AID 588379)
# Outline: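 Yellow fluorescence (Ex 488, Em 500-530) of Vif-coexpressing HeLa A3G-eYFP cells, scanned by Acumen cytometer, reports blocked A3G degradation. Cells plated at 700/well overnight at 37 deg C before compound addition, then a further overnight compound incubation at 37 deg C.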
# [20] = Primary qHTS for small molecule stabilizers of the endoplasmic reticulum resident proteome: Secreted ER Calcium Modulated Protein (SERCaMP) assay (AID 1508630)
# Outline: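 The SH-SY5Y reporter protocol was run at 3 concentrations up to 38.3 uM (primary) or 11 concentrations (follow-up): 16 h compound, 100 nM thapsigargin for 4 h, then extracellular luciferase luminescence.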
# [21] = measured here: cell count channel max response
# [22] = measured here: lipid channel max response
# Chain of Guanine nucleotide-binding protein G(i) subunit alpha-1 (Homo sapiens) (P63096 whole entry, looked up): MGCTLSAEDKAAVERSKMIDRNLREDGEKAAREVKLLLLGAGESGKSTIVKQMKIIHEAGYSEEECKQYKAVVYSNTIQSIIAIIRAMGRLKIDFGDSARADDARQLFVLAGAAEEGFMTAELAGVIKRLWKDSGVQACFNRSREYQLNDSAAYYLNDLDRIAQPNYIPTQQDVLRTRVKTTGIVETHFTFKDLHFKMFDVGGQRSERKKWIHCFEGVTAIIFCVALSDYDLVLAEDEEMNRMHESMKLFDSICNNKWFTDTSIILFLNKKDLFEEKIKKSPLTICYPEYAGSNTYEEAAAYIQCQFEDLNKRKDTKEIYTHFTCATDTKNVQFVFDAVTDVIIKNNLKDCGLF
# Chain of DNA dC->dU-editing enzyme APOBEC-3G (Homo sapiens) (Q9HC16 whole entry, looked up): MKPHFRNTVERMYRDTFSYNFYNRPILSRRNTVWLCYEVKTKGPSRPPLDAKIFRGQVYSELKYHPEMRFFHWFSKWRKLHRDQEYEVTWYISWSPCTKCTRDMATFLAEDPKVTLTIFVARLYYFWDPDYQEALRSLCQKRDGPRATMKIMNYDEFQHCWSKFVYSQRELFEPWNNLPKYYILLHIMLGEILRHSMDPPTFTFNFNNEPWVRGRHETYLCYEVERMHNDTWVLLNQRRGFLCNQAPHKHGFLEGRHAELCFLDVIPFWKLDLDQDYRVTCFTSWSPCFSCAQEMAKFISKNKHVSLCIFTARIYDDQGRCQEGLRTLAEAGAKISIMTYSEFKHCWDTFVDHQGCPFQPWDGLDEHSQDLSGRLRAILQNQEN
# Chain of Muscarinic acetylcholine receptor M1 (Rattus norvegicus) (P08482 whole entry, looked up): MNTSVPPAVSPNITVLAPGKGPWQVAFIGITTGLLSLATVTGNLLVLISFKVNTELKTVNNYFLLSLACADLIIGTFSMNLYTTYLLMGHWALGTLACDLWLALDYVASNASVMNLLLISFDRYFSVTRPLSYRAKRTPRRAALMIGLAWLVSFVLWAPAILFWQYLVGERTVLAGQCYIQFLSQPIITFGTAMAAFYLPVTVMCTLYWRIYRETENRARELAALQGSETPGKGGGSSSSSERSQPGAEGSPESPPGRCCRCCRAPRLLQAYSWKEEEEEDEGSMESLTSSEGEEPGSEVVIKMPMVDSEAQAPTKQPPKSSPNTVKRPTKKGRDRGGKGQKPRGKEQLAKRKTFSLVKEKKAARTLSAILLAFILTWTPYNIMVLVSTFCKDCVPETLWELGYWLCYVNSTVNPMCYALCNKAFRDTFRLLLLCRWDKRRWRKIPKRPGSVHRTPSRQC
# Chain of Pyruvate kinase (Leishmania mexicana) (Q27686 2-499 E452W): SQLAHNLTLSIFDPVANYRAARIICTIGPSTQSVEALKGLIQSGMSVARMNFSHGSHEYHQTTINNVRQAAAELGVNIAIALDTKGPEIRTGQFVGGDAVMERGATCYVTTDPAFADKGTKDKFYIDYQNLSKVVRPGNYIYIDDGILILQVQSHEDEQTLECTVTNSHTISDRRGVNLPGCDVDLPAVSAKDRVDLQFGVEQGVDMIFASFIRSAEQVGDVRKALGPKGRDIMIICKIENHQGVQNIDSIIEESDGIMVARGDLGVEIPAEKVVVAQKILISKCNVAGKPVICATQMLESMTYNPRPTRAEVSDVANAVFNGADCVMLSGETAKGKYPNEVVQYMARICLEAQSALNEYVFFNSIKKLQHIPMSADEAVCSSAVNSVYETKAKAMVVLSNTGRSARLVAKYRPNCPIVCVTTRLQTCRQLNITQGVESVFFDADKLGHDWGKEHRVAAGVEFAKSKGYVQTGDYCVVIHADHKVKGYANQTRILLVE
# Chain of Glucocorticoid receptor (Homo sapiens) (P04150 whole entry, looked up, the tested form may be a part): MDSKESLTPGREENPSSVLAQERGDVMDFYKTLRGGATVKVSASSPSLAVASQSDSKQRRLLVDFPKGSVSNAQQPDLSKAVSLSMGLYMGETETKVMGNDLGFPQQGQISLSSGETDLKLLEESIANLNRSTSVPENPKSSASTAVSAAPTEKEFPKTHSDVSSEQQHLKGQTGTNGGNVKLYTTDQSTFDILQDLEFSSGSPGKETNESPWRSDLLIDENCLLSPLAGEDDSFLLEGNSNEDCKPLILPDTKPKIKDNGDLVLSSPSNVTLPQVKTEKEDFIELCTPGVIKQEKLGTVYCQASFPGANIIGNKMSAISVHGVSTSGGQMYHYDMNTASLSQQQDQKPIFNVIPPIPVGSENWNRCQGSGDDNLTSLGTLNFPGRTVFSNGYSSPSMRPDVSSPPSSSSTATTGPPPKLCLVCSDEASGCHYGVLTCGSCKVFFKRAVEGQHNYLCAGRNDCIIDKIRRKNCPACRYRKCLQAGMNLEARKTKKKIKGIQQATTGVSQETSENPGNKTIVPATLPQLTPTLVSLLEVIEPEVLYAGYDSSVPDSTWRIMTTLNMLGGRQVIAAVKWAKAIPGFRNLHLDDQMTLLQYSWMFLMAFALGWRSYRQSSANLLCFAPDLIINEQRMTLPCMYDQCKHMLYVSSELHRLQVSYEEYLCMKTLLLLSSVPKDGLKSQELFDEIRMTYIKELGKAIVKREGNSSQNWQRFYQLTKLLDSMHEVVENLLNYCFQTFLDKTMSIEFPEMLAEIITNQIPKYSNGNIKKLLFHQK
# Chain of Alpha-galactosidase (Coffea arabica) (Q42656 whole entry, looked up): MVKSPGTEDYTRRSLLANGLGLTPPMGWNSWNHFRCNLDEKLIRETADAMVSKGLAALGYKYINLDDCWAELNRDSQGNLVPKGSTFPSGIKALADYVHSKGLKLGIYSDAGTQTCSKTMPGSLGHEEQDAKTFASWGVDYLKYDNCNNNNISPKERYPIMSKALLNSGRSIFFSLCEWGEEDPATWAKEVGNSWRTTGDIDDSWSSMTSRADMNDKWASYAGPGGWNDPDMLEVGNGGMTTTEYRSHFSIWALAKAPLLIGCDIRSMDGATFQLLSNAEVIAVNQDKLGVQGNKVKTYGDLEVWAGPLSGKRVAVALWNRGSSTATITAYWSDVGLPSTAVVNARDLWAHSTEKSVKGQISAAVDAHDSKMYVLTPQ
# Chain of Pyruvate kinase PKM (Homo sapiens) (P14618 whole entry, looked up): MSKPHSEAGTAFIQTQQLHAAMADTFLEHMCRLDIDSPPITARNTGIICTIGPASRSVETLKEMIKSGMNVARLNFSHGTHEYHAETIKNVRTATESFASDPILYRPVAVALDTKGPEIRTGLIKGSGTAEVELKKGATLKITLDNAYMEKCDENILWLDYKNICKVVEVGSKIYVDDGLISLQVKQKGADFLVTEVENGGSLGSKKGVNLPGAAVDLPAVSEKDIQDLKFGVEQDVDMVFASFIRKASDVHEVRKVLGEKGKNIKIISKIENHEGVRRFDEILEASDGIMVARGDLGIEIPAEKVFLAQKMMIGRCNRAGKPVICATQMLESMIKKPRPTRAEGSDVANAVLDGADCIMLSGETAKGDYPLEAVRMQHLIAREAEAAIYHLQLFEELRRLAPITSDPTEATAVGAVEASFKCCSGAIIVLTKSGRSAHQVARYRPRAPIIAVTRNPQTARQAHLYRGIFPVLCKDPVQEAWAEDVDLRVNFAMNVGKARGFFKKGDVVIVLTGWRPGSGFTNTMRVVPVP
# Chain of 3',5'-cyclic-AMP phosphodiesterase 4B (Homo sapiens) (Q07343 whole entry, looked up): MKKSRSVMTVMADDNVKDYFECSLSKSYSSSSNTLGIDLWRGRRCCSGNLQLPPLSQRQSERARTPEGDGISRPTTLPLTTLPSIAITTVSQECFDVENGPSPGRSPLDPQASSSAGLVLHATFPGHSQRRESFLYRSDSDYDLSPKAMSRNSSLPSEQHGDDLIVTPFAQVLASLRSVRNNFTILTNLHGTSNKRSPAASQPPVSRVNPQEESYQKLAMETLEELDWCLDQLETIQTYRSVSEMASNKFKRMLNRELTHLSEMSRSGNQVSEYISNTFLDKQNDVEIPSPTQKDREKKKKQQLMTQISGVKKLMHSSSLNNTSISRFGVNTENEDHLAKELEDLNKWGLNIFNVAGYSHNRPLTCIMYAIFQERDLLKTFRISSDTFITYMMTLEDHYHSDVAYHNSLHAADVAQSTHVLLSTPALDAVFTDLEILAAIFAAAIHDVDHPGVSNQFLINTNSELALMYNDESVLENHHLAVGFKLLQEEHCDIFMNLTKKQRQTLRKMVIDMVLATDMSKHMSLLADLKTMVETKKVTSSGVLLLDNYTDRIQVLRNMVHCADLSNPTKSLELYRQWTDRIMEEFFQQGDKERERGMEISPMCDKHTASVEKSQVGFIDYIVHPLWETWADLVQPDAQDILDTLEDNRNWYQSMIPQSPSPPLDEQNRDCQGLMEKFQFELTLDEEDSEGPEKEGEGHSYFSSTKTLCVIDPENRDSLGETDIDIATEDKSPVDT
# Chain of Cytochrome P450 1A2 (Homo sapiens) (P05177 whole entry, looked up): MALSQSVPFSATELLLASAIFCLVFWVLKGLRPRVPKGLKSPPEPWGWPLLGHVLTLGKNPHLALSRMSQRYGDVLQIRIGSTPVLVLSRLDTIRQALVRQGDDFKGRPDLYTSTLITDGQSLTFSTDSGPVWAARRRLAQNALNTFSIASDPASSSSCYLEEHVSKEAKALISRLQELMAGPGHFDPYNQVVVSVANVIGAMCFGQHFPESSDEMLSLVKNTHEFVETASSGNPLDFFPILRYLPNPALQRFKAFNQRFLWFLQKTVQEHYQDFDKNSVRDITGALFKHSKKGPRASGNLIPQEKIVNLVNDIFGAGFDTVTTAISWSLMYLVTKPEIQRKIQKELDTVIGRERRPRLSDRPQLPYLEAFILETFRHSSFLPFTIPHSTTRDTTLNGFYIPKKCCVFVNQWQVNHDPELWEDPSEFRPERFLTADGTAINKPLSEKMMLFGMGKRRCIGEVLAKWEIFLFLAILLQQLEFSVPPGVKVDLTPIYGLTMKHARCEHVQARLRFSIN
compound,measurement,setting,value
COc1ccc2[nH]cc(C3=CCNCC3)c2c1,Potency,[1],251 nM (active)
same,Potency,[2],> 46 µM (inactive)
same,Potency,[3],> 46 µM (inactive)
same,outcome,[4],inactive
same,Potency,[5],44.7 µM (active)
same,Potency,[6],inactive
same,Potency,[7],6.31 µM (active)
N[C@H](CCCCCP(=O)(O)O)C(=O)O,outcome,[8],inactive
same,Potency,[1],inactive
same,outcome,[9],inactive
same,Potency,[2],> 46 µM (inactive)
same,Potency,[3],> 46 µM (inactive)
same,outcome,[4],inactive
same,Potency,[10],inactive
same,outcome,[11],inactive
same,Potency,[12],inactive
same,outcome,[13],inactive
same,outcome,[14],inactive
same,outcome,[15],inactive
same,outcome,[16],inactive
same,outcome,[17],inactive
same,"activity change, negative = inhibition",[18],-3.15% (inactive)
same,max response,[18]; [21],-11.8%
same,max response,[18]; [22],-15.1%
same,Potency,[5],inactive
same,Potency,[19],inactive
same,Potency,[6],inactive
same,Potency,[20],inactive
COc1ccc2[nH]cc(CCN(C)C)c2c1,outcome,[8],inactive
same,Potency,[1],15800 nM (active)
same,outcome,[9],inactive
same,Potency,[2],> 46 µM (inactive) and > 20.6 µM (inactive)
same,Potency,[3],> 46 µM (inactive)
same,outcome,[4],inactive
same,outcome,[11],inactive
same,Potency,[12],inactive
same,outcome,[13],inactive
same,outcome,[14],inactive
same,outcome,[15],inactive
same,outcome,[16],inactive
same,outcome,[17],inactive
same,Potency,[6],inactive
CN1CC[C@@H]2CN3CCc4cccc(c43)[C@@H]2C1,Potency,[6],inactive
same,Potency,[7],inactive
CC(C)[C@]1(O)[C@@H](OC(=O)c2ccc[nH]2)[C@@]2(O)[C@@]3(C)C[C@]4(O)O[C@@]5([C@H](O)[C@@H](C)CC[C@]35O)[C@@]2(O)C41C,Potency,[6],inactive
same,Potency,[7],inactive
same,Potency,[20],inactive
CN1CCN(c2ccc3ccccc3n2)CC1,Potency,[1],10 µM (active) and 3.16 µM (active)
same,Potency,[2],> 46 µM (inactive)
same,Potency,[3],> 46 µM (inactive)
same,outcome,[4],inactive
same,outcome,[11],inactive
same,outcome,[13],inactive
same,outcome,[14],inactive
same,outcome,[15],inactive
same,outcome,[16],inactive
same,outcome,[17],inactive
same,"activity change, negative = inhibition",[18],-1.18% (inactive) and 2.43% (inactive)
same,max response,[18]; [21],12.9% and -15.1%
same,max response,[18]; [22],12.4% and -14.2%
same,Potency,[19],inactive
same,Potency,[6],inactive
C=C1[C@@H](C)[C@H]2[C@H](Cc3ccccc3)NC(=O)[C@]23OC(=O)/C=C/[C@H](O)CCC[C@@H](C)C/C=C/[C@H]3[C@@H]1O,Potency,[6],inactive
same,Potency,[20],inactive
C=CCN1CCC2(C)c3cc(O)ccc3CC1C2C (stereo not drawn),"activity change, negative = inhibition",[18],-2.86% (inactive)
same,max response,[18]; [21],24.1%
same,max response,[18]; [22],21.8%
same,Potency,[6],inactive
